Consider 6 sequences from article PMC11006913.

Common to all, as to assay: PBM; 200 nM protein, PBS
Holding throughout (conditions): dsDNA, one strand shown

Assay [1] has as its target T1, SIX6 (Homo sapiens, UniProt O95475 114-200, L167I).
T1 sequence: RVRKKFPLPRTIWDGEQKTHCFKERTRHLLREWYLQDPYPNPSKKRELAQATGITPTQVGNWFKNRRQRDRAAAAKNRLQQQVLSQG

Assay [2] deals with T2, SIX6 (Homo sapiens, UniProt O95475 114-200, L143V).
T2 sequence: T1 sequence with L30V, I54L

For assay [3], the target named is T3, SIX6 (Homo sapiens, UniProt O95475 114-200, H141N).
T3 sequence: T1 sequence with H28N, I54L

Assay [4] deals with T4, SIX6 (Homo sapiens, UniProt O95475 114-200, T165P).
T4 sequence: T1 sequence with T52P, I54L

Assay [5] concerns the target T5, SIX6 (Homo sapiens, UniProt O95475 114-200, L167M).
T5 sequence: T1 sequence with I54M

The target of assay [6] is T6, SIX6 (Homo sapiens, UniProt O95475 114-200, L143M).
T6 sequence: T1 sequence with L30M, I54L

Assay [7] has as its target T7, SIX6 (Homo sapiens, UniProt O95475 114-200, L143I).
T7 sequence: T1 sequence with L30I, I54L

Assay [8] deals with T8, SIX6 (Homo sapiens, UniProt O95475 114-200, T165G).
T8 sequence: T1 sequence with T52G, I54L

Assay [9] addresses T9, SIX6 (Homo sapiens, UniProt O95475 114-200, T139Q).
T9 sequence: T1 sequence with T26Q, I54L

Assay [10] has as its target T10, SIX6 (Homo sapiens, UniProt O95475 114-200, T165A).
T10 sequence: T1 sequence with T52A, I54L

The target in assay [11] is T11, SIX6 (Homo sapiens, UniProt O95475 114-200, L167V).
T11 sequence: T1 sequence with I54V

In assay [12] the target is T12, SIX6 (Homo sapiens, UniProt O95475 114-200).
T12 sequence: T1 sequence with I54L

Assay [13] concerns the target T13, SIX6 (Homo sapiens, UniProt O95475 114-200, T165I).
T13 sequence: T1 sequence with T52I, I54L

Where a chain is given by its changes, count along the chain named.

As for GATATCAA, the binding signal with SIX6 [1] is 11.4 upbm affinity estimate (log intensity, higher = more binding, comparable within an allelic series); with SIX6 [2], 10.5 upbm affinity estimate (log intensity, higher = more binding, comparable within an allelic series); with SIX6 [3], 11.3 upbm affinity estimate (log intensity, higher = more binding, comparable within an allelic series); in the assay with SIX6 [4], 10 upbm affinity estimate (log intensity, higher = more binding, comparable within an allelic series); in the assay with SIX6 [5] it was 10.8 upbm affinity estimate (log intensity, higher = more binding, comparable within an allelic series); with SIX6 [6] it was 11 upbm affinity estimate (log intensity, higher = more binding, comparable within an allelic series). For the same sequence, the binding signal with SIX6 [7] was 10.3 upbm affinity estimate (log intensity, higher = more binding, comparable within an allelic series); in the assay with SIX6 [8], 11.3 upbm affinity estimate (log intensity, higher = more binding, comparable within an allelic series); with SIX6 [9], 11.1 upbm affinity estimate (log intensity, higher = more binding, comparable within an allelic series); in the assay with SIX6 [10] it was 11.3 upbm affinity estimate (log intensity, higher = more binding, comparable within an allelic series); with SIX6 [11], 11.1 upbm affinity estimate (log intensity, higher = more binding, comparable within an allelic series); with SIX6 [12] it was 11.1 upbm affinity estimate (log intensity, higher = more binding, comparable within an allelic series). For the same sequence, the binding signal with SIX6 [13] is 11.1 upbm affinity estimate (log intensity, higher = more binding, comparable within an allelic series).
ATATCCTA: the binding signal in the assay with SIX6 [1] is 10.8 upbm affinity estimate (log intensity, higher = more binding, comparable within an allelic series); with SIX6 [2], 10.2 upbm affinity estimate (log intensity, higher = more binding, comparable within an allelic series); in the assay with SIX6 [3], 10.8 upbm affinity estimate (log intensity, higher = more binding, comparable within an allelic series); in the assay with SIX6 [4] it was 9.8 upbm affinity estimate (log intensity, higher = more binding, comparable within an allelic series); with SIX6 [5], 10.6 upbm affinity estimate (log intensity, higher = more binding, comparable within an allelic series); with SIX6 [6], 10.7 upbm affinity estimate (log intensity, higher = more binding, comparable within an allelic series). Moreover, the binding signal with SIX6 [7] is 10.2 upbm affinity estimate (log intensity, higher = more binding, comparable within an allelic series); in the assay with SIX6 [8] it was 10.8 upbm affinity estimate (log intensity, higher = more binding, comparable within an allelic series); in the assay with SIX6 [9] it was 10.9 upbm affinity estimate (log intensity, higher = more binding, comparable within an allelic series); with SIX6 [10] it was 10.7 upbm affinity estimate (log intensity, higher = more binding, comparable within an allelic series); in the assay with SIX6 [11] it was 10.6 upbm affinity estimate (log intensity, higher = more binding, comparable within an allelic series); in the assay with SIX6 [12] it was 10.7 upbm affinity estimate (log intensity, higher = more binding, comparable within an allelic series). The binding signal in the assay with SIX6 [13] was 10.7 upbm affinity estimate (log intensity, higher = more binding, comparable within an allelic series).
With CTGATACC, the binding signal with SIX6 [1] was 11.3 upbm affinity estimate (log intensity, higher = more binding, comparable within an allelic series); with SIX6 [2], 10.4 upbm affinity estimate (log intensity, higher = more binding, comparable within an allelic series); with SIX6 [3], 11.3 upbm affinity estimate (log intensity, higher = more binding, comparable within an allelic series); with SIX6 [4] it was 9.63 upbm affinity estimate (log intensity, higher = more binding, comparable within an allelic series); with SIX6 [5], 10.6 upbm affinity estimate (log intensity, higher = more binding, comparable within an allelic series); with SIX6 [6], 11 upbm affinity estimate (log intensity, higher = more binding, comparable within an allelic series). In addition, the binding signal was 10.4 upbm affinity estimate (log intensity, higher = more binding, comparable within an allelic series) in the assay with SIX6 [7]; 11.4 upbm affinity estimate (log intensity, higher = more binding, comparable within an allelic series) with SIX6 [8]; 11.4 upbm affinity estimate (log intensity, higher = more binding, comparable within an allelic series) with SIX6 [9]; 11.4 upbm affinity estimate (log intensity, higher = more binding, comparable within an allelic series) with SIX6 [10]; 11 upbm affinity estimate (log intensity, higher = more binding, comparable within an allelic series) with SIX6 [11]; 11.1 upbm affinity estimate (log intensity, higher = more binding, comparable within an allelic series) with SIX6 [12]. Besides, in the assay with SIX6 [13], the binding signal was 11.1 upbm affinity estimate (log intensity, higher = more binding, comparable within an allelic series).
As for ATATCATG, the binding signal was 11.1 upbm affinity estimate (log intensity, higher = more binding, comparable within an allelic series) with SIX6 [1]; 10.4 upbm affinity estimate (log intensity, higher = more binding, comparable within an allelic series) with SIX6 [2]; 11.1 upbm affinity estimate (log intensity, higher = more binding, comparable within an allelic series) with SIX6 [3]; 9.92 upbm affinity estimate (log intensity, higher = more binding, comparable within an allelic series) with SIX6 [4]; 10.8 upbm affinity estimate (log intensity, higher = more binding, comparable within an allelic series) with SIX6 [5]; 10.9 upbm affinity estimate (log intensity, higher = more binding, comparable within an allelic series) with SIX6 [6]. Also, the binding signal with SIX6 [7] is 10.4 upbm affinity estimate (log intensity, higher = more binding, comparable within an allelic series); in the assay with SIX6 [8], 11.1 upbm affinity estimate (log intensity, higher = more binding, comparable within an allelic series); with SIX6 [9], 11.2 upbm affinity estimate (log intensity, higher = more binding, comparable within an allelic series); with SIX6 [10] it was 11 upbm affinity estimate (log intensity, higher = more binding, comparable within an allelic series); with SIX6 [11], 11 upbm affinity estimate (log intensity, higher = more binding, comparable within an allelic series); with SIX6 [12], 11 upbm affinity estimate (log intensity, higher = more binding, comparable within an allelic series). In addition, in the assay with SIX6 [13], the binding signal is 11 upbm affinity estimate (log intensity, higher = more binding, comparable within an allelic series).
For GGCCCCAA, the binding signal was 8.91 upbm affinity estimate (log intensity, higher = more binding, comparable within an allelic series) with SIX6 [1]; 8.77 upbm affinity estimate (log intensity, higher = more binding, comparable within an allelic series) in the assay with SIX6 [2]; 8.92 upbm affinity estimate (log intensity, higher = more binding, comparable within an allelic series) with SIX6 [3]; 9.01 upbm affinity estimate (log intensity, higher = more binding, comparable within an allelic series) in the assay with SIX6 [4]; 8.96 upbm affinity estimate (log intensity, higher = more binding, comparable within an allelic series) with SIX6 [5]; 8.92 upbm affinity estimate (log intensity, higher = more binding, comparable within an allelic series) with SIX6 [6]. Further, the binding signal with SIX6 [7] is 8.81 upbm affinity estimate (log intensity, higher = more binding, comparable within an allelic series); in the assay with SIX6 [8] it was 8.9 upbm affinity estimate (log intensity, higher = more binding, comparable within an allelic series); with SIX6 [9], 9.04 upbm affinity estimate (log intensity, higher = more binding, comparable within an allelic series); with SIX6 [10] it was 8.9 upbm affinity estimate (log intensity, higher = more binding, comparable within an allelic series); with SIX6 [11], 8.9 upbm affinity estimate (log intensity, higher = more binding, comparable within an allelic series); with SIX6 [12], 8.82 upbm affinity estimate (log intensity, higher = more binding, comparable within an allelic series). Moreover, in the assay with SIX6 [13], the binding signal is 8.91 upbm affinity estimate (log intensity, higher = more binding, comparable within an allelic series).
Regarding AAGTATCA, the binding signal was 11.3 upbm affinity estimate (log intensity, higher = more binding, comparable within an allelic series) with SIX6 [1]; 10.3 upbm affinity estimate (log intensity, higher = more binding, comparable within an allelic series) with SIX6 [2]; 11.2 upbm affinity estimate (log intensity, higher = more binding, comparable within an allelic series) in the assay with SIX6 [3]; 9.85 upbm affinity estimate (log intensity, higher = more binding, comparable within an allelic series) with SIX6 [4]; 10.6 upbm affinity estimate (log intensity, higher = more binding, comparable within an allelic series) in the assay with SIX6 [5]; 11 upbm affinity estimate (log intensity, higher = more binding, comparable within an allelic series) with SIX6 [6]. For the same sequence, the binding signal is 10.3 upbm affinity estimate (log intensity, higher = more binding, comparable within an allelic series) in the assay with SIX6 [7]; 11.2 upbm affinity estimate (log intensity, higher = more binding, comparable within an allelic series) in the assay with SIX6 [8]; 11.1 upbm affinity estimate (log intensity, higher = more binding, comparable within an allelic series) with SIX6 [9]; 11.2 upbm affinity estimate (log intensity, higher = more binding, comparable within an allelic series) with SIX6 [10]; 11 upbm affinity estimate (log intensity, higher = more binding, comparable within an allelic series) with SIX6 [11]; 10.9 upbm affinity estimate (log intensity, higher = more binding, comparable within an allelic series) with SIX6 [12]. Besides, the binding signal with SIX6 [13] was 11 upbm affinity estimate (log intensity, higher = more binding, comparable within an allelic series).
